{"source": "PubChem BioAssay AID1063", "about": "(University of Pittsburgh Molecular Library Screening Center, 2008)", "note": "Hit rate of the full screen: of about 200,000 compounds, about 18,000 (9%) were called active. Cut-off read from the data, not from the text of the source: active = inhibition above about 50%; inactive = the rest. The full list was thinned out, with actives kept by preference."}
{"experiment": "Leishmania major promastigote growth inhibition, primary screen (AID 1063);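 note: promastigotes grown with compound for 44 hours at 28 °C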", "details": "Leishmania major promastigotes, resazurin fluorescence viability; at 10 µM; hits give high values"}
{"smiles": "O=C(Nc1ccccc1C(=O)O)c1cc(S(=O)(=O)N2CCCCC2)cs1", "inhibition": "-7.25% (inactive)"}
{"smiles": "N#Cc1ccc(C(c2nnnn2CCc2ccccc2)N2CCCCCC2)cc1", "note": "(stereo unspecified)", "inhibition": "16.3% (inactive)"}
{"smiles": "COc1cc(OC)c(C(=O)Nc2ccc(N(C)C)cc2)cc1OC", "inhibition": "3.39% (inactive)"}
{"smiles": "CCOc1cnc(-c2c(-c3ccccc3Cl)noc2C)o1", "inhibition": "-0.43% (inactive)"}
{"smiles": "Cc1cc(NC(=O)/C=C/C(=O)N(CC(=O)NC2CCCC2)c2ccc(F)cc2)no1", "inhibition": "5.25% (inactive)"}
{"smiles": "CC(C)(C)SCCNC(=O)c1cccc([N+](=O)[O-])c1", "inhibition": "45.2% (inactive)"}
{"smiles": "Cc1c(CCOC(=O)CC23CC4CC(CC(C)(C4)C2)C3)sc[n+]1Cc1ccc([N+](=O)[O-])cc1", "inhibition": "87.9% (active)"}
{"smiles": "O=C(OCc1ccc([N+](=O)[O-])cc1)c1ccccn1", "inhibition": "-0.28% (inactive)"}
{"smiles": "CN(C)c1nnnn1-c1ccc(Cl)cc1", "inhibition": "2.19% (inactive)"}
{"smiles": "COc1cccc(-c2nn(-c3ccccc3)cc2/C=C(\\C#N)C(=O)NCCCn2ccnc2)c1", "inhibition": "100% (active)"}
{"smiles": "CCOC(=O)c1[nH]ncc1CN1CCCC(C(=O)c2ccc(OC)cc2C)C1", "note": "(stereo unspecified)", "inhibition": "1.77% (inactive)"}
{"smiles": "O=C(CCn1ccc([N+](=O)[O-])n1)Nc1nccs1", "inhibition": "11.6% (inactive)"}
{"smiles": "CCOc1cc2[nH]c(=O)n(Cc3ccc(C(=O)NCCCN4CCCC4=O)cc3)c(=O)c2cc1OCC", "inhibition": "-1.97% (inactive)"}
{"smiles": "Cc1c(Cl)c([N+](=O)[O-])nn1CCCC(=O)Nc1cc(Cl)ccc1Cl", "inhibition": "0.47% (inactive)"}
{"smiles": "COc1ccc(NC(=S)NCC2CCN(c3ccc(OC)cc3)C2)cc1", "note": "(stereo unspecified)", "inhibition": "74.9% (active)"}
{"smiles": "CC(C)(C)c1csc(NC2=NS(=O)(=O)c3ccccc32)n1", "inhibition": "-6.96% (inactive)"}
{"smiles": "CN(C)CC(O)COc1ccc(C(C)(C)c2ccc(OCC(O)CN(C)C)cc2)cc1", "note": "(stereo unspecified)", "inhibition": "100% (active)"}
{"smiles": "COCCCNC(=O)CNC(=S)N(Cc1cc(OC)c(OC)c(OC)c1)C1CCCC1", "inhibition": "-3.29% (inactive)"}
{"smiles": "O=C(Nc1ccc2c(c1)OCO2)c1ccc(N2C(=O)c3ccccc3C2=O)cc1", "inhibition": "-0.72% (inactive)"}
{"smiles": "CN(C)CC(C)(C)CNC(=O)c1cc(Br)cc(Br)c1O", "inhibition": "-1.61% (inactive)"}
{"smiles": "CCOc1ccc(C(C)=O)cc1CSc1nnc(-c2ccncc2)n1CCOC", "inhibition": "2.51% (inactive)"}
{"smiles": "Cn1c(N)cc(-c2ccc(F)cc2)c(C#N)c1=O", "inhibition": "0.6% (inactive)"}
{"smiles": "Cc1nnc(SCC(=O)NCc2ccccc2)s1", "inhibition": "-9.92% (inactive)"}
{"smiles": "COc1ccc(C(=O)CN(C(=O)c2ccc(Cl)cc2)N2C(=O)c3ccccc3C2=O)cc1", "inhibition": "-4.51% (inactive)"}
{"smiles": "CCCOc1ccc(N/C=C/C(=O)C(C)(C)C)cc1", "inhibition": "-5.85% (inactive)"}
{"smiles": "CNS(=O)(=O)c1cnccc1N1CCN(c2cccc(C)c2)CC1", "inhibition": "8.07% (inactive)"}
{"smiles": "O=C(Nc1cc(-c2nn(CC(=O)N3CCCCC3)c(=O)c3ccccc23)ccc1N1CCOCC1)c1ccc(Cl)cc1", "inhibition": "0.47% (inactive)"}
{"smiles": "CC1=CC(C)(C)Nc2ccc(OC(=O)C(Cc3ccccc3)N3C(=O)C4CCCCC4C3=O)cc21", "note": "(stereo unspecified)", "inhibition": "65.6% (active)"}
{"smiles": "COc1cc(/C=N/O)ccc1OCc1ccc([N+](=O)[O-])cc1", "inhibition": "51.5% (active)"}
{"smiles": "CCc1nc(C)cn1S(=O)(=O)c1cc([N+](=O)[O-])ccc1Cl", "inhibition": "89.9% (active)"}
{"smiles": "O=C(NCc1ccco1)C(=O)c1cn(CC(=O)N2CCCCCC2)c2ccccc12", "inhibition": "5.44% (inactive)"}
{"smiles": "CC(=O)Nc1ccc(NC(=O)COc2ccc(S(=O)(=O)NC(C)c3ccccc3)cc2)cc1", "note": "(stereo unspecified)", "inhibition": "-0.2% (inactive)"}
{"smiles": "Cc1ccc(C(=O)OCc2nc(N)nc(Nc3ccccc3C)n2)cc1", "inhibition": "53.7% (active)"}
{"smiles": "Cc1cccc(-n2c(=O)c3c(C)c(C)sc3n(CC(N)=O)c2=O)c1", "inhibition": "4.25% (inactive)"}
{"smiles": "O=C(CN1CCN(S(=O)(=O)c2ccc(F)cc2)CC1)Nc1ccccc1F", "inhibition": "1.33% (inactive)"}
{"smiles": "O=C(CN(C(=O)c1csnn1)c1cccc(F)c1)NCc1ccc(F)cc1", "inhibition": "-3.27% (inactive)"}
{"smiles": "COc1ccccc1C(c1nnnn1CC1CCCO1)N1CCN(c2ccccc2)CC1", "note": "(stereo unspecified)", "inhibition": "6.1% (inactive)"}
{"smiles": "Cc1ccc(Nc2cc(C)nc3c(C)ccc([N+](=O)[O-])c23)cc1", "inhibition": "87.2% (active)"}
{"smiles": "N/C(=N\\OC(=O)CC1CCCCC1)c1ccccc1", "inhibition": "57.8% (active)"}
{"smiles": "O=C(/C=C/c1ccccc1[N+](=O)[O-])OC1CCCCC1=O", "note": "(stereo unspecified)", "inhibition": "-5.55% (inactive)"}
{"smiles": "COC(=O)c1cc(Cl)c(NC(=O)c2ccco2)cc1OC", "inhibition": "8.8% (inactive)"}
{"smiles": "Cc1cc2cc(CNC(=O)c3cccs3)ccc2[nH]1", "inhibition": "-4.21% (inactive)"}
{"smiles": "CN1CCN(CC(=O)Nc2cccc([N+](=O)[O-])c2)CC1", "inhibition": "-5.42% (inactive)"}
{"smiles": "CN1C(=O)/C(=C\\c2ccc(-c3ccccc3)o2)SC1=S", "inhibition": "-6.51% (inactive)"}
{"smiles": "CCOC(=O)/C(C#N)=C/c1ccc(N2CCCCC2)cc1", "inhibition": "-8.77% (inactive)"}
{"smiles": "CC1=CC=CC2=N/C(=N\\S(=O)(=O)c3ccc(F)cc3F)c3ccccc3CN12", "inhibition": "2.41% (inactive)"}
{"smiles": "CCOC(=O)N1CCN(CC(=O)Nc2ccc(F)cc2)CC1", "inhibition": "-5.71% (inactive)"}
{"smiles": "N/C(=N\\OC(=O)c1ccc2c(c1)OCO2)c1ccc(Br)cc1", "inhibition": "1.57% (inactive)"}
{"smiles": "COCC(C)n1c(C)cc(C(=O)COc2ccc(C)nc2[N+](=O)[O-])c1C", "note": "(stereo unspecified)", "inhibition": "3.94% (inactive)"}
{"smiles": "O=C(CC1SCCNC1=O)Nc1ccc(Cl)cc1", "note": "(stereo unspecified)", "inhibition": "-5.68% (inactive)"}
{"smiles": "Cc1c(C=O)n(C)n(-c2ccccc2)c1=O", "inhibition": "0.34% (inactive)"}
{"smiles": "COc1ccc(-c2csc(NC(=O)CCCc3cccs3)n2)cc1", "inhibition": "10.5% (inactive)"}
{"smiles": "CCOC(=O)C(C)n1nc(-c2ccccc2)c2ccccc2c1=O", "note": "(stereo unspecified)", "inhibition": "12.5% (inactive)"}
{"smiles": "NNC(=O)C1CC(O)CN1S(=O)(=O)c1ccc(Cl)cc1", "note": "(stereo unspecified)", "inhibition": "4% (inactive)"}
{"smiles": "CN1CCN(Cc2c(O)ccc3c2oc(=O)c2ccccc23)CC1", "inhibition": "3.53% (inactive)"}
{"smiles": "COc1cccc(C(=O)Nc2ccc(N3CCCC3)cc2)c1", "inhibition": "9.5% (inactive)"}
{"smiles": "COc1ccc(CC(=O)NC(C)CCc2ccccc2)cc1", "note": "(stereo unspecified)", "inhibition": "-3.88% (inactive)"}
{"smiles": "CCOC(=O)/C(C#N)=C/c1cn(CCC(=O)O)nc1-c1ccc(Br)cc1", "inhibition": "-8.02% (inactive)"}
{"smiles": "CSCCC(Nc1ccc(S(=O)(=O)N2CCOCC2)cc1[N+](=O)[O-])C(=O)OCC(=O)N(C(C)C)C(C)C", "note": "(stereo unspecified)", "inhibition": "6.07% (inactive)"}
{"smiles": "c1ccc(-c2noc(-c3cccs3)n2)nc1", "inhibition": "-1.93% (inactive)"}
{"smiles": "CCc1nc(C)cn1S(=O)(=O)c1cc(OC)c(C)cc1C", "inhibition": "67.1% (active)"}
{"smiles": "N#CC1=C(SCc2ccc(C#N)cc2)N=C(N)C(c2nc(-c3ccccc3)cs2)C12CCCCC2", "note": "(stereo unspecified)", "inhibition": "98% (active)"}
{"smiles": "CC(C)N1CCC(=NNc2ccc([N+](=O)[O-])cc2S(=O)(=O)N2CCOCC2)CC1", "inhibition": "100% (active)"}
{"smiles": "CC(=O)Nc1ccc(Nc2c([N+](=O)[O-])cc(S(C)(=O)=O)cc2[N+](=O)[O-])cc1", "inhibition": "10.8% (inactive)"}
{"smiles": "O=C(O/N=C(/c1ccccc1)c1ccncc1)c1ccccc1[N+](=O)[O-]", "inhibition": "-5.52% (inactive)"}
{"smiles": "Cn1cc(-c2ccccc2)cc(C#N)c1=O", "inhibition": "-20% (inactive)"}
{"smiles": "CCc1ccc(Nc2nnc(SCC(=O)c3ccc4c(c3)NC(=O)CO4)s2)cc1", "inhibition": "-5.5% (inactive)"}
{"smiles": "O=S(=O)(Nc1ccccn1)c1cccc(S(=O)(=O)c2ccc(Cl)cc2)c1", "inhibition": "-10.8% (inactive)"}
{"smiles": "COc1ccc2occ(C(=O)c3ccc(N=C(C)N(C)C)cc3)c2c1", "inhibition": "100% (active)"}
{"smiles": "Cc1c(C(=O)Nc2cccc(-c3nnc4n3CCCCC4)c2)oc2ccccc12", "inhibition": "27.1% (inactive)"}
{"smiles": "CN(C(=O)CSc1nnc(-c2c[nH]c3ccccc23)o1)C1CCS(=O)(=O)C1", "note": "(stereo unspecified)", "inhibition": "0.33% (inactive)"}
{"smiles": "Cc1nnc(SCc2ccc(C(=O)c3ccc(Cl)cc3)o2)n1-c1ccccc1", "inhibition": "98.6% (active)"}
{"smiles": "Cc1ccc(Nc2nc(CSc3nnnn3-c3ccccc3)cc(=O)[nH]2)cc1", "inhibition": "97.7% (active)"}
{"smiles": "Cc1sc2c(c1C)c(=O)n(-c1ccccc1)c(=O)n2CC(=O)NCC1CCCO1", "note": "(stereo unspecified)", "inhibition": "-0.67% (inactive)"}
{"smiles": "CC1=NN(C(=O)CCCc2ccccc2)C(O)(C(F)(F)F)C1", "note": "(stereo unspecified)", "inhibition": "-11.2% (inactive)"}
{"smiles": "COCCNC(=O)NC(=O)COC(=O)C1(c2ccc(Cl)cc2)CC1", "inhibition": "-5.98% (inactive)"}
{"smiles": "CC(=O)c1ccccc1NC(=O)CC1(CC(=O)O)CCCCC1", "inhibition": "3.25% (inactive)"}
{"smiles": "Cc1ccc(-n2cc(CN(C)Cc3nccn3C)c(-c3cccc(C)c3)n2)cc1", "inhibition": "39% (inactive)"}
{"smiles": "CCCC(=O)C1CCN(Cc2ccccc2)CC1", "inhibition": "82.8% (active)"}
{"smiles": "CCCCCOC(=O)C1=C(C)Nc2nnnn2C1c1ccc(OC)c(OC)c1OC", "note": "(stereo unspecified)", "inhibition": "92.7% (active)"}
{"smiles": "Cc1n[nH]c(=O)n1-c1ccc(C(C)C)cc1", "inhibition": "-3.84% (inactive)"}
{"smiles": "O=C(CC1C(=O)NCCN1Cc1ccc(-c2ccccc2)cc1)NCC1CCOCC1", "note": "(stereo unspecified)", "inhibition": "2.89% (inactive)"}
{"smiles": "CCn1cc(C(=O)NCC2CCCO2)c(=O)c2cc(S(=O)(=O)N3CCCCC3)ccc21", "note": "(stereo unspecified)", "inhibition": "10.9% (inactive)"}
{"smiles": "CCOC(=O)c1ccc(NC(=O)CSc2ncccn2)cc1", "inhibition": "0.48% (inactive)"}
{"smiles": "Cc1ncoc1C(=O)NCCC(c1ccccc1)c1ccccc1", "inhibition": "1.37% (inactive)"}
{"smiles": "CC1=NN(C(=O)c2ccc(Br)cc2)C(O)(c2ccccc2)C1", "note": "(stereo unspecified)", "inhibition": "-9.77% (inactive)"}
{"smiles": "C/C(=N/OC(=O)c1cccc(C(F)(F)F)c1)c1cnccn1", "inhibition": "-8.57% (inactive)"}
{"smiles": "O=C(CCCCn1c(=O)[nH]c2ccccc2c1=O)NCc1ccc2c(c1)OCO2", "inhibition": "4.03% (inactive)"}
{"smiles": "Cc1cccc(Nc2nc3c(S(=O)(=O)c4ccccc4)nnn3c3ccccc23)c1C", "inhibition": "57.1% (active)"}
{"smiles": "CCOc1ccc(S(=O)(=O)Nc2ccncc2)c(C)c1C", "inhibition": "-6% (inactive)"}
{"smiles": "COc1cc(/C=C2\\SC(=S)N(Nc3ncc(C(F)(F)F)cc3Cl)C2=O)cc(OC)c1OC", "inhibition": "-11.1% (inactive)"}
{"smiles": "CS(=O)(=O)N(CC(=O)NC1CCCC1)Cc1ccc(F)cc1", "inhibition": "-5.9% (inactive)"}
{"smiles": "COCCOC(=O)C1=C(C)Nc2nc(C)nn2C1c1ccccc1", "note": "(stereo unspecified)", "inhibition": "1.25% (inactive)"}
{"smiles": "COc1ccccc1-c1nnc(NC(=O)c2ccc3ncsc3c2)o1", "inhibition": "80.7% (active)"}
{"smiles": "CCOC(=O)C/C(C)=N\\Nc1ccc([N+](=O)[O-])cc1[N+](=O)[O-]", "inhibition": "2.68% (inactive)"}
{"smiles": "CCOC(=O)C1CCN(C(=O)Cn2cc(C#N)c3ccccc32)CC1", "inhibition": "0.22% (inactive)"}
